The full data set covers some 7,900 targets. This sample favours those with a hit. About 0.6% of all pairs of compound and target were hits. A number with no mark means an inactive call.
Tests used:
Assay in all cases: log2 fold change, soluble protein after heating vs DMSO (PISA); higher = thermal stabilisation; K562 cells, 10 uM, 30 min; active = over 0.2 and 3.5 SD of the protein, either way, in both replicates (recomputed)
[1] = compound: CC[C@@H]1C(=O)N(C)c2cnc(Nc3ccc(C(=O)NC4CCN(C)CC4)cc3OC)nc2N1C1CCCC1
Summary of the method: (§1)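 Quantification of soluble protein used TMTpro 16plex LC-MS/MS, with channel sums equalised. Samples were the supernatant after 21,000xg for 90 min of pooled aliquots from K562 cells (2×10^6 cells/mL) treated with 10 μM compound for 30 min, heated for 3 min over 48°C-58°C, and extracted in PBS with 0.5% NP-40 at 4°C. Values, from duplicates, describe thermal stability against control samples on a log2 fold-change scale.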

volasertib = compound: CC[C@@H]1C(=O)N(C)c2cnc(Nc3ccc(C(=O)N[C@H]4CC[C@H](N5CCN(CC6CC6)CC5)CC4)cc3OC)nc2N1C(C)C [volasertib]
Summary of the method: as §1

[2] = compound: CC[C@H](C)N1C=C(C2=C(C=C(C=C21)C3=CN=C(C=C3)N4CCNCC4)C(=O)NCC5=C(C=C(NC5=O)C)C)C
Summary of the method: as §1

epoxomicin = compound: CC[C@H](C)[C@@H](C(=O)N[C@@H]([C@@H](C)O)C(=O)N[C@@H](CC(C)C)C(=O)[C@]1(CO1)C)NC(=O)[C@H]([C@@H](C)CC)N(C)C(=O)C [epoxomicin]
Summary of the method: as §1

[3] = compound: CCn1c(C(=O)N(C2CC2)C2CC2)cc2c3c(ncn3C)c(Nc3cc(C)n(C)n3)nc21
Summary of the method: as §1

[4] = compound: CCn1cc(-c2ccnc3[nH]c(-c4cccc(CN(C)C)c4)cc23)c(-c2ccc(NC(=O)N(C)C)cc2)n1
Summary of the method: as §1

[5] = compound: CN(C)CC(=O)Nc1ccc2[nH]c(=O)c3ccccc3c2c1
Summary of the method: as §1

rosiglitazone = compound: CN(CCOC1=CC=C(C=C1)C[C@H]2C(=O)NC(=O)S2)C3=CC=CC=N3 (racemic) [rosiglitazone]
Summary of the method: as §1

[6] = compound: CN1C2=C(C3=C1C(=O)N(N=C3)CC4=CC(=CC=C4)N)SC(=C2)S(=O)C
Summary of the method: as §1

[7] = compound: CN1CCC(CNc2ccc3ncc(-c4cccc(OC(F)(F)F)c4)n3n2)CC1
Summary of the method: as §1

saracatinib = compound: CN1CCN(CCOc2cc(OC3CCOCC3)c3c(Nc4c(Cl)ccc5c4OCO5)ncnc3c2)CC1 [saracatinib]
Summary of the method: as §1

sotrastaurin = compound: CN1CCN(c2nc(C3=C(c4c[nH]c5ccccc45)C(=O)NC3=O)c3ccccc3n2)CC1 [sotrastaurin]
Summary of the method: as §1

alvocidib = compound: CN1CC[C@H](c2c(O)cc(O)c3c(=O)cc(-c4ccccc4Cl)oc23)[C@H](O)C1 [alvocidib]
Summary of the method: as §1

Tubastatin A = compound: CN1CCc2c(c3ccccc3n2Cc2ccc(C(=O)NO)cc2)C1 [Tubastatin A]
Summary of the method: as §1

[8] = compound: CNC(=O)C1=CC=CC=C1NC2=NC(=NC=C2Cl)NC3=C(C=C(C=C3)N4CCOCC4)OC
Summary of the method: as §1

defactinib = compound: CNC(=O)c1ccc(Nc2ncc(C(F)(F)F)c(NCc3nccnc3N(C)S(C)(=O)=O)n2)cc1 [defactinib]
Summary of the method: as §1

rucaparib = compound: CNCc1ccc(-c2[nH]c3cc(F)cc4c3c2CCNC4=O)cc1 [rucaparib]
Summary of the method: as §1

[9] = compound: CNc1nc(-c2ccc3c(N)n[nH]c3c2)cc(N2C[C@@H](C(=O)NC3CCCCC3)CC[C@H]2C)n1
Summary of the method: as §1

encorafenib = compound: COC(=O)N[C@@H](C)CNc1nccc(-c2cn(C(C)C)nc2-c2cc(Cl)cc(NS(C)(=O)=O)c2F)n1 [encorafenib]
Summary of the method: as §1

[10] = compound: COC(=O)[C@H](CCSC)NC(=O)C1=C(C=C(C=C1)NC[C@H](CS)N)C2=CC=CC=C2
Summary of the method: as §1

Sequence of UniProt Q9UIV1 (Q9UIV1 whole entry, looked up): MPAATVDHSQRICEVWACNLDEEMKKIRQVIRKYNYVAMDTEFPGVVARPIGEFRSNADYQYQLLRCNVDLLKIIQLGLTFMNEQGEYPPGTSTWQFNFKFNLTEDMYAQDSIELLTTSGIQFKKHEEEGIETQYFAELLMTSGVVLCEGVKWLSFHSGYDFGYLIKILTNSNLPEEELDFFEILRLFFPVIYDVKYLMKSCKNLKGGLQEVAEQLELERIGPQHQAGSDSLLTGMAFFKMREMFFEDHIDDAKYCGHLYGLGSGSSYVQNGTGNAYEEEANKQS
Sequence of UniProt A5YKK6 (A5YKK6 whole entry, looked up): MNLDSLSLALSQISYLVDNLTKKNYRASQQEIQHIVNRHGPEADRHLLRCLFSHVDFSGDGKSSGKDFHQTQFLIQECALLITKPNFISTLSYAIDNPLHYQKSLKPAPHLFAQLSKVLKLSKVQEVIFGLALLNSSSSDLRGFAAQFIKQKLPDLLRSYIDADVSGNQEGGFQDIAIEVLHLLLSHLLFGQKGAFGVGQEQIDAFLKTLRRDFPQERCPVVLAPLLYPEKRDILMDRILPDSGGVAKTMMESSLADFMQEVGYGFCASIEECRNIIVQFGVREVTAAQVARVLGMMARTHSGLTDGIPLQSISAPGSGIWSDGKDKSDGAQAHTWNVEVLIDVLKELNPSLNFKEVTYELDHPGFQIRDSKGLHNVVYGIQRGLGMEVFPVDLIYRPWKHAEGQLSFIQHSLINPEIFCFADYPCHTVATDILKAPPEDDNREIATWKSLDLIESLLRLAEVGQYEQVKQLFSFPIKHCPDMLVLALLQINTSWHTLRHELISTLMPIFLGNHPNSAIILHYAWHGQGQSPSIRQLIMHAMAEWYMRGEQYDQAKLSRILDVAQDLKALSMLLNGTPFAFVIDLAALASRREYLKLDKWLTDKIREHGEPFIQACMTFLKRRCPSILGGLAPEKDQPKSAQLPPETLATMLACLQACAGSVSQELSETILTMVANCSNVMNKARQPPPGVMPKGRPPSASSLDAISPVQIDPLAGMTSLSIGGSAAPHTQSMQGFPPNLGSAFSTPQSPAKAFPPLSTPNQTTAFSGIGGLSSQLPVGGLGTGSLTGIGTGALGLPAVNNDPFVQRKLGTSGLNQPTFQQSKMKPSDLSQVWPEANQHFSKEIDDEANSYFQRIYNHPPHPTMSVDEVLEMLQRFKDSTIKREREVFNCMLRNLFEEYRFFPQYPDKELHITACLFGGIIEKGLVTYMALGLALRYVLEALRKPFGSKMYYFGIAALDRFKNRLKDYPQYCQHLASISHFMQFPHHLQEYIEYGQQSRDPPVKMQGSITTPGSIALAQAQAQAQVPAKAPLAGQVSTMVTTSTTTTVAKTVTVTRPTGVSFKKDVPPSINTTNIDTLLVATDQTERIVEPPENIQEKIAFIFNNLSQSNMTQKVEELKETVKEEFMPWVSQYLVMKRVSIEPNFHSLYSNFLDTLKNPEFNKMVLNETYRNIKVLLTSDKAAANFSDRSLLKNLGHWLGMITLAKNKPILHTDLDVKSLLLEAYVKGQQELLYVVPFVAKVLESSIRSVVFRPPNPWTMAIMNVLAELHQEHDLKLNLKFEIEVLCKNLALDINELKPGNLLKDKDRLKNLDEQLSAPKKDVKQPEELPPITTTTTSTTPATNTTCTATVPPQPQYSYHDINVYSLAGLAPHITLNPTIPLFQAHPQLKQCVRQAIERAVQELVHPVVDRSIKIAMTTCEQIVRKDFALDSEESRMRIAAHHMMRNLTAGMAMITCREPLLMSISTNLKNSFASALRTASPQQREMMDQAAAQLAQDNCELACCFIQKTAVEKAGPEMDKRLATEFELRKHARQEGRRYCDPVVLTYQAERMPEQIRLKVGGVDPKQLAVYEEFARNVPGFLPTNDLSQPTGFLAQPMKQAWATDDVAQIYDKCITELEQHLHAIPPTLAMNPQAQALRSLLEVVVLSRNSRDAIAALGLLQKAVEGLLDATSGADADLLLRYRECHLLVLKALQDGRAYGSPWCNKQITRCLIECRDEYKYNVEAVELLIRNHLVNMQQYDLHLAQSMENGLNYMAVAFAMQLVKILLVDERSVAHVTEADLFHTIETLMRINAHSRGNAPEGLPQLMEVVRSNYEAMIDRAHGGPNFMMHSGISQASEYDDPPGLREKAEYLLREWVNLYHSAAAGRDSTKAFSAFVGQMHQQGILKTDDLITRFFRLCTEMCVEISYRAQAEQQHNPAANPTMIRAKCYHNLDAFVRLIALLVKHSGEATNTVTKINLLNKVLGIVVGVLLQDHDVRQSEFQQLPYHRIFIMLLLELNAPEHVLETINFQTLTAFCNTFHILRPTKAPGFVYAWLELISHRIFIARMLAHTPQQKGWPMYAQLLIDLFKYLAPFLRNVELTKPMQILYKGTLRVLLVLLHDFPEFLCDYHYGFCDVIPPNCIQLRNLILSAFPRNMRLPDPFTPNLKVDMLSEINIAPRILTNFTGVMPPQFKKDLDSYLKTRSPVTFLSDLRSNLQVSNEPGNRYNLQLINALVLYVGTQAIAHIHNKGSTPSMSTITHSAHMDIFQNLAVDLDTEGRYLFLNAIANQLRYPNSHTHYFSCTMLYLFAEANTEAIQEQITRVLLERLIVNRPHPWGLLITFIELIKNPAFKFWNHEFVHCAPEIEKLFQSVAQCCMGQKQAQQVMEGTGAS
Sequence of UniProt Q96SZ6 (Q96SZ6 whole entry, looked up): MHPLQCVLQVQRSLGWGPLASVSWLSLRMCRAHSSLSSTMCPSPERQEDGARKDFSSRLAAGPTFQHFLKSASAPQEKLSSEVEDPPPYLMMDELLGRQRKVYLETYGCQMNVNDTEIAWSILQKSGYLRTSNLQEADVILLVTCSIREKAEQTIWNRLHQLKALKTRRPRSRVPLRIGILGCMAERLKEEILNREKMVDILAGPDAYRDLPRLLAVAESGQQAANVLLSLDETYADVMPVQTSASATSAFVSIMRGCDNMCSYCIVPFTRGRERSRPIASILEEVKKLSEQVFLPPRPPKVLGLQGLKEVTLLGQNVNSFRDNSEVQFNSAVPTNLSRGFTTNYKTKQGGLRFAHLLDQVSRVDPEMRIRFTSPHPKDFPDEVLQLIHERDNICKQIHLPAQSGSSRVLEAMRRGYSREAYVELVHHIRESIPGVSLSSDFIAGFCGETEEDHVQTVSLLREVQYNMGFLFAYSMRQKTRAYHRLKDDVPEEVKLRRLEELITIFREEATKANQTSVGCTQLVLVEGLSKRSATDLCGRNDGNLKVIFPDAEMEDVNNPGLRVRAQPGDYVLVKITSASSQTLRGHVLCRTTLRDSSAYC
Sequence of UniProt P41208 (P41208 whole entry, looked up): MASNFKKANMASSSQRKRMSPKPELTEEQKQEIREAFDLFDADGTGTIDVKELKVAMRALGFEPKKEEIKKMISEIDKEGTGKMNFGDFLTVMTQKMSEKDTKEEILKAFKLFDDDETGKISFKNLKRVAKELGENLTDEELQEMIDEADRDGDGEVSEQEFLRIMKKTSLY
Sequence of UniProt Q8N163 (Q8N163 whole entry, looked up): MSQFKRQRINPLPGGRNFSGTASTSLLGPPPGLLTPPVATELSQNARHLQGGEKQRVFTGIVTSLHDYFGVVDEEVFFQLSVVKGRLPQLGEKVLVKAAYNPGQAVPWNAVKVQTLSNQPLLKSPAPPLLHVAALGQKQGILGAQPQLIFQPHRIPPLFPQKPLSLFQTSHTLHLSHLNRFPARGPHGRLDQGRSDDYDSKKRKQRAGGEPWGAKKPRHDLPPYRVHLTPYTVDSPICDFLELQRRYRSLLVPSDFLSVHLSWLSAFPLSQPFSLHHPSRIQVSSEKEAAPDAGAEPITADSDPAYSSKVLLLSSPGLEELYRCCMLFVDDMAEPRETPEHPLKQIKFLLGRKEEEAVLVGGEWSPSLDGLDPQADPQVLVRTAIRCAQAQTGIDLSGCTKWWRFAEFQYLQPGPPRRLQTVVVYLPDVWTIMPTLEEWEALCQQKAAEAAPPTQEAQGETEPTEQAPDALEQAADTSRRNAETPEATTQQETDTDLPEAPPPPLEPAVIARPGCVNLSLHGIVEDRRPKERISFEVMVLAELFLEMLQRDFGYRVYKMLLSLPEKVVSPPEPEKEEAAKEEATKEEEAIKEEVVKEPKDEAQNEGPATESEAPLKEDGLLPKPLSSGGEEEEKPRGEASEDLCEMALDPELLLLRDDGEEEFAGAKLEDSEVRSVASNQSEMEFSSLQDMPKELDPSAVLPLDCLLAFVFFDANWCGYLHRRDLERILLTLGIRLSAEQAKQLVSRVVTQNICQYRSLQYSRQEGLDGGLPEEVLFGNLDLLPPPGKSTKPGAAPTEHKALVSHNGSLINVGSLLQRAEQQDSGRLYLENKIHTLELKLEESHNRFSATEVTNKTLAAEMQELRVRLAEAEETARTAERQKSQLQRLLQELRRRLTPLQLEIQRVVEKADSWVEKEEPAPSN
Sequence of UniProt P86791 (P86791 whole entry, looked up): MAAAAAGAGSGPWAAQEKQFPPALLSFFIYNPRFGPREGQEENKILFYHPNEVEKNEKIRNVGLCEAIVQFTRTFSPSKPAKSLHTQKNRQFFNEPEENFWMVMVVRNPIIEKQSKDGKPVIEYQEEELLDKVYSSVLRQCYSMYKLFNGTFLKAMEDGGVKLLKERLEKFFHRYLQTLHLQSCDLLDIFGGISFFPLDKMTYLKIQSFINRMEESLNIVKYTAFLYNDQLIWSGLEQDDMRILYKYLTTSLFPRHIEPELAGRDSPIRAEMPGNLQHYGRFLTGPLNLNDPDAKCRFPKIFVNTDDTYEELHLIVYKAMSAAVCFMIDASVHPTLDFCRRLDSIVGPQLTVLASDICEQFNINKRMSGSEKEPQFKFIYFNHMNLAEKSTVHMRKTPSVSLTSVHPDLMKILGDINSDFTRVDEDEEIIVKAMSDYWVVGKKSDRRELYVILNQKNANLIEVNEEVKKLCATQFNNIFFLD

| Target | log2 fold change [1] | log2 fold change (volasertib) | log2 fold change [2] | log2 fold change (epoxomicin) | log2 fold change [3] | log2 fold change [4] | log2 fold change [5] | log2 fold change (rosiglitazone) | log2 fold change [6] | log2 fold change [7] | log2 fold change (saracatinib) | log2 fold change (sotrastaurin) | log2 fold change (alvocidib) | log2 fold change (Tubastatin A) | log2 fold change [8] | log2 fold change (defactinib) | log2 fold change (rucaparib) | log2 fold change [9] | log2 fold change (encorafenib) | log2 fold change [10] |
| --- | --- | --- | --- | --- | --- | --- | --- | --- | --- | --- | --- | --- | --- | --- | --- | --- | --- | --- | --- | --- |
| CDK6 (UniProt Q00534) | -0.027 | -0.03 | 0.007 | 0.088 | 0.043 | 0.014 | 0.007 | 0.011 | 0.062 | -0.1 | 0.002 | -0.005 | 0.01 | 0.022 | 0.016 | -0.029 | 0.065 | -0.02 | 0.011 | 0.004 |
| CCZ1 (UniProt P86791) | -0.199 | -0.113 | -0.005 | 0.013 | -0.011 | 0.028 | -0.002 | 0.025 | -0.002 | -0.256 (active) | 0.079 | -0.003 | -0.052 | -0.016 | 0.012 | -0.018 | -0.006 | -0.025 | -0.01 | -0.019 |
| CDK5RAP1 (UniProt Q96SZ6) | -0.119 | -0.064 | 0.071 | 0.033 | 0.001 | -0.086 | -0.006 | 0.036 | -0.074 | -0.254 (active) | 0.192 | 0.072 | -0.077 | -0.238 (active) | 0.044 | 0.022 | 0.035 | 0.057 | 0.053 | -0.048 |
| CDK1 (UniProt P06493) | -0.03 | -0.05 | 0.017 | 0.055 | -0.002 | 0 | 0.03 | 0.032 | 0.005 | -0.108 | 0.007 | -0.045 | -0.063 | 0.018 | -0.043 | -0.118 | 0.013 | 0.01 | -0.01 | 0.003 |
| CHD4 isoform 2 (UniProt Q14839) | -0.124 | -0.382 | 0.158 | 0.069 | -0.051 | 0.098 | 0.048 | 0.058 | 0.1 | -0.073 | -0.006 | -0.25 | -0.135 | 0.03 | 0 | -0.247 | 0.043 | 0.041 | 0.133 | 0.017 |
| CETN2 (UniProt P41208) | 0.149 | 0.159 | -0.006 | -0.074 | 0.074 | 0.065 | -0.058 | -0.01 | -0.018 | 0.037 | 0.095 | 0.077 | -0.013 | -0.128 | -0.03 | -0.054 | 0.031 | 0.058 | -0.079 | 0.06 |
| CNOT7 (UniProt Q9UIV1) | -0.086 | -0.305 (active) | -0.049 | -0.053 | -0.16 | -0.052 | -0.121 | -0.04 | 0.021 | -0.082 | 0.008 | -0.044 | -0.091 | 0.004 | -0.035 | 0.018 | 0.051 | 0.104 | 0.113 | -0.109 |
| CASC3 (UniProt O15234) | 0.303 | 0.272 | -0.068 | -0.058 | 0.016 | 0.087 | -0.081 | 0.015 | 0.102 | 0.02 | -0.015 | 0.067 | 0.6 (active) | -0.06 | 0.021 | 0.323 | 0.158 | -0.126 | -0.089 | 0.073 |
| CA1 (UniProt P00915) | 0 | -0.02 | 0.01 | 0.016 | 0.003 | 0.042 | -0.002 | 0.045 | -0.034 | 0.134 | 0.014 | -0.001 | -0.095 | -0.013 | 0.009 | -0.057 | -0.036 | -0.016 | -0.002 | 0.004 |
| CRK (UniProt P46108) | -0.059 | -0.085 | 0.005 | 0.026 | 0.002 | -0.039 | 0.002 | 0.033 | -0.028 | -0.022 | -0.768 (active) | 0 | -0.032 | 0.092 | -0.003 | -0.056 | -0.025 | -0.006 | 0.021 | -0.024 |
| CNOT1 (UniProt A5YKK6) | -0.051 | -0.312 (active) | 0.056 | -0.028 | -0.028 | 0.028 | 0.061 | 0.013 | 0.011 | -0.082 | -0.025 | -0.087 | -0.051 | -0.003 | 0.03 | -0.057 | 0.077 | 0.024 | 0.074 | -0.031 |
| CDC42BPA isoform 6 (UniProt Q5VT25) | -0.021 | -0.86 (active) | 0.053 | 0.001 | 0.002 | 0 | 0.042 | 0.026 | 0.078 | -0.359 | -0.093 | -0.47 (active) | -0.688 (active) | 0.022 | -0.037 | -0.183 | 0.088 | -0.031 | 0.06 | -0.064 |
| CASP2 (UniProt P42575) | 0.058 | 0.112 | 0.078 | 0.024 | -0.016 | -0.153 | 0.031 | 0.072 | 0.008 | -0.08 | -0.1 | -0.048 | -0.084 | 0.082 | 0.037 | -0.08 | -0.006 | 0.053 | 0.133 | -0.005 |
| CLASP2 isoform 3 (UniProt O75122) | -0.175 | -0.326 (active) | 0.054 | 0.034 | -0.087 | -0.024 | 0.051 | 0.038 | 0 | -0.227 (active) | -0.073 | -0.232 | -0.132 | 0.016 | -0.041 | -0.1 | 0.015 | 0.035 | 0.084 | -0.043 |
| CMTR1 (UniProt Q8N1G2) | -0.053 | -0.199 | 0.024 | 0.039 | -0.01 | -0.049 | 0.038 | 0.03 | -0.055 | -0.037 | 0.009 | 0.018 | -0.053 | -0.052 | 0.045 | -0.026 | 0.003 | 0.099 | 0.06 | -0.091 |
| CCAR2 isoform 2 (UniProt Q8N163) | -0.08 | -0.343 (active) | 0.031 | -0.018 | -0.057 | -0.025 | 0.044 | 0.047 | 0.003 | -0.145 | -0.102 | -0.231 | -0.254 | 0.122 | -0.083 | -0.42 (active) | -0.106 | 0.031 | -0.011 | 0 |

From the supplement of paper PMC10849652
